Experimental data from PubChem BioAssay (Tox21).
Records with an inconclusive call do not appear. Entries that show only a call come without a potency. The source made the active and inactive calls. Calls come from the whole dose curve; as a rule, active = well fitted cell-killing curve with a large enough effect in the repeat runs; inconclusive = weak or mixed curves, or effect the other way; inactive = flat fitted curve, though single readings scatter.

Experiments:
[1] = cAMP Responsive Elements (CRE) small molecule antagonists, cell-based qHTS assay: qHTS cell viability counter screen (AID 2060913); settings: CRE-bla HEK293T viability, CellTiter-Glo luminescence, 5 h; series mostly up to 92.4 µM; note: nearly all actives have a fitted effect of over 40% in size
Procedure, shortened: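 Viability of NKH477-stimulated (0.25 uM final) CRE-bla HEK293T cells is measured by CellTiter-Glo luminescence following 3 hrs compound exposure at 37 C.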

[2] = cAMP Responsive Elements (CRE) small molecule agonists, cell-based qHTS assay: qHTS cell viability counter screen (AID 2060914); settings: CRE-bla HEK293T viability, CellTiter-Glo luminescence, 5 h; series mostly up to 92.4 µM;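 note: viability read after 3 h of compound exposure; nearly all actives have a fitted effect of over 50% in size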
Procedure, shortened: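 Cytotoxicity counter screen multiplexed with the CRE-bla reporter assay in HEK 293T cells: 3 h compound exposure at 37 °C, followed by CellTiter-Glo luminescence measured in the same wells.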

SMILES	Potency [1]	Potency [2]
CCCCSCCCC	inactive	inactive
O=C1CCC/C=C\CCCCCCCCCC1	inactive	inactive
O=C1CCCCCCCCCCOCCCCO1	inactive	inactive
c1ccc2nccnc2c1	inactive	inactive
OCC1CCC(CO)CC1 (stereo not drawn)	inactive	inactive
O=S(=O)(O)c1ccc(O)cc1	inactive	inactive
O=C1CCCC(=O)C1	inactive	inactive
CC(C)CCCCCCCOC(=O)c1ccc(C(=O)OCCCCCCCC(C)C)c(C(=O)OCCCCCCCC(C)C)c1	inactive	inactive
CC(=O)c1c(C)cc(C(C)(C)C)cc1C	inactive	inactive
